The text below walks through data of PMC5540273 (PLoS ONE, 2017).

Each structure is given as a SMILES string.

Holding throughout (conditions): concentration: 1 μM, replicates: in singlicate; n = 1
Assay [1] relates to CDK4-cyclinD1.
The subject of assay [2] is CDK4-cyclinD3.
Assay [3] has as its system CDK4.
The subject of assay [4] is CDK5.
Assay [5] deals with CDK7.
Assay [6] deals with CDK8.
Assay [7] has as its system CDK9.
In assay [8] the test system is CDKL1.
Assay [9] concerns CDKL2.
The test system of assay [10] is CDKL3.
The subject of assay [11] is CDKL5.
In assay [12] the test system is CHEK1.
Assay [13] deals with CHEK2.
Assay [14] concerns CIT.
Assay [15] has as its system CLK1.
Assay [16] deals with CLK2.
In assay [17] the test system is CLK3.
The subject of assay [18] is CLK4.
The test system of assay [19] is CSF1R-autoinhibited.
The subject of assay [20] is CSF1R.
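Note: KINOMEscan kinase panel screen.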

Consider `COC(=O)C(Cc1ccccc1)NC(=O)NC1CCN(c2ccnc(Nc3ccc(F)cc3)n2)C1` (stereo not drawn) [GSK1379714], for which the “%Inh” value in assay [1] is 29%; in assay [2] it was 0%; in [3] it was 5%; in assay [4], 0%; in assay [5], 0%; in assay [6] it was 48%. In addition, the “%Inh” value in assay [7] was 0%; in [8], 8%; in assay [9] it was 9%; in [10], 0%; in [11], 1%; in assay [12], 86%. Besides, the “%Inh” value in [13] is given as 14%; in assay [14], 6%; in [15], 5%; in assay [16] it was 0%; in assay [17], 0%; in assay [18], 13%. For the same molecule, the “%Inh” value in assay [19] is listed as 35%; in assay [20], 1%.
With `Cc1cnc(N)c(/C=C/c2cncc(C(=O)NCCc3ccc(Cl)cc3Cl)c2)c1.Cl` [GSK190937], the “%Inh” value in assay [1] worked out at 0%; in assay [2] it was 0%; in assay [3] it was 16%; in assay [4], 0%; in [5], 0%; in assay [6], 88%. Besides, the “%Inh” value in assay [7] is listed as 0%; in [8], 0%; in [9], 15%; in [10], 0%; in assay [11] it was 9%; in assay [12] it was 0%. For the same molecule, the “%Inh” value turned out to be 26% in [13]; 31% in assay [14]; 38% in assay [15]; 48% in [16]; 0% in assay [17]; 57% in [18]. Further, the “%Inh” value in [19] is 6%; in assay [20], 25%.
As for `COc1ccc(Nc2nccc(N3CCC(NC(=O)C(C)c4ccc(Cl)cc4)CC3)n2)cc1` (stereo not drawn) [GSK1379812], the “%Inh” value is reported as 0% in assay [1]; 0% in assay [2]; 33% in assay [3]; 0% in assay [4]; 0% in assay [5]; 20% in assay [6]. Besides, the “%Inh” value came out at 0% in assay [7]; 4% in [8]; 0% in [9]; 0% in assay [10]; 100% in assay [11]; 0% in [12]. Also, the “%Inh” value is listed as 0% in assay [13]; 9% in assay [14]; 13% in [15]; 11% in [16]; 0% in [17]; 9% in [18]. Besides, the “%Inh” value in [19] and in assay [20] was 0% throughout.
With `O=C(Nc1n[nH]c2nc(-c3cccs3)c(Br)cc12)C1CC1` [SB-735297], the “%Inh” value in assay [1] turned out to be 0%; in [2], 0%; in assay [3], 0%; in assay [4], 0%; in assay [5], 16%; in assay [6], 0%. In addition, the “%Inh” value in assay [7] amounted to 0%; in assay [8], 34%; in assay [9] it was 96.4%; in assay [10], 0%; in assay [11], 0%; in [12], 0%. In addition, the “%Inh” value stood at 0% in [13]; 0% in assay [14]; 11% in [15]; 0% in assay [16]; 0% in [17]; 0% in assay [18]. In addition, the “%Inh” value in [19] and in [20] was 0% throughout.
Take `CNc1nc(-c2ccc3c(N)n[nH]c3c2)cc(N2C[C@@H](C(=O)Nc3ccccc3)CC[C@H]2C)n1` [GSK2298859]: the “%Inh” value in assay [1] is 0%; in assay [2] it was 2%; in assay [3], 25%; in assay [4], 0%; in [5] it was 0%; in [6], 7%. Moreover, the “%Inh” value in assay [7] turned out to be 0%; in assay [8] it was 3%; in [9], 0%; in assay [10], 0%; in assay [11], 1%; in assay [12], 0%. Besides, the “%Inh” value turned out to be 11% in assay [13]; 89% in assay [14]; 33% in [15]; 68% in assay [16]; 6% in assay [17]; 43% in assay [18]. The “%Inh” value in assay [19] amounted to 0%; in [20], 2%.
As for `Fc1ccc(-c2nn3cccc(F)c3c2-c2ccncc2)cc1` [GW475620], the “%Inh” value in assay [1] was 1%; in assay [2] it was 0%; in assay [3], 24%; in assay [4], 17%; in assay [5], 0%; in assay [6], 15%. For the same molecule, the “%Inh” value turned out to be 0% in [7]; 0% in assay [8]; 14% in assay [9]; 0% in assay [10]; 0% in assay [11]; 0% in assay [12]. For the same molecule, the “%Inh” value is recorded as 0% in assay [13]; 96.3% in [14]; 22% in assay [15]; 0% in assay [16]; 6% in assay [17]; 26% in assay [18]. Moreover, the “%Inh” value in [19] and in assay [20] was 0% in each case.
On to `CC(C)c1cc(-c2ccc3c(N)n[nH]c3c2)nc(N)n1` [GSK2250882], for which the “%Inh” value in assay [1] was determined as 0%; in assay [2] it was 0%; in assay [3], 0%; in assay [4] it was 0%; in assay [5], 0%; in assay [6], 20%. The “%Inh” value in [7] is 0%; in assay [8] it was 23%; in assay [9] it was 20%; in assay [10] it was 0%; in assay [11], 0%; in [12], 0%. Besides, the “%Inh” value in assay [13] is listed as 84%; in [14], 5%; in assay [15] it was 59%; in assay [16], 21%; in [17] it was 0%; in [18], 62%. Further, the entries for the “%Inh” value in assay [19] and in assay [20] were 6% and 5%, respectively.
In the case of `COc1cccc(CNC(=O)NC2CCN(c3ccnc(Nc4ccc(F)cc4)n3)C2)c1` (stereo not drawn) [GSK1379723], the “%Inh” value in [1] was 0%; in [2], 15%; in [3], 0%; in assay [4], 0%; in [5] it was 0%; in assay [6], 0%. Besides, the “%Inh” value in assay [7] is 0%; in assay [8], 0%; in [9] it was 39%; in [10], 0%; in [11], 6%; in [12] it was 5%. For the same molecule, the “%Inh” value in assay [13] is recorded as 0%; in [14] it was 19%; in assay [15], 19%; in [16], 0%; in assay [17], 0%; in assay [18], 8%. Also, the “%Inh” value in assay [19] stood at 10%; in [20], 2%.
Turning to `Cc1c(Cn2c3ccccc3n3c(=O)cc(N4CCOCC4)nc23)cccc1C(F)(F)F` [GSK2306394], the “%Inh” value in [1], in assay [2], in [3], in [4], in assay [5] and in assay [6] was 0% throughout. The “%Inh” value in assay [7] was 100%; in [8] it was 0%; in assay [9], 16%; in assay [10], 0%; in [11], 0%; in assay [12], 12%. Besides, the “%Inh” value in assay [13] is 0%; in assay [14], 30%; in assay [15] it was 18%; in [16], 11%; in [17], 0%; in [18], 20%. The “%Inh” value in [19] and in assay [20] was 0% throughout.
